According to PubChem BioAssay AID393 (SGCOxCompounds, 2006):
Activity calls are given as the source filed them. The rule behind the calls is not given here.

Molecular target: Serine/threonine-protein kinase pim-1 (Homo sapiens) (UniProt P11309)
Test: PIM1 kinase ligand binding by thermal shift, biophysical, human, melting temperature shift (AID 393)
Settings: Thermal shift assay, hits give high values; at 10 µM, protein 2 µM, buffer 10 mM PIPES, pH 6.5, NaCl 150 mM unless noted

Serine/threonine-protein kinase pim-1 (Homo sapiens), sequence (P11309 whole entry, looked up): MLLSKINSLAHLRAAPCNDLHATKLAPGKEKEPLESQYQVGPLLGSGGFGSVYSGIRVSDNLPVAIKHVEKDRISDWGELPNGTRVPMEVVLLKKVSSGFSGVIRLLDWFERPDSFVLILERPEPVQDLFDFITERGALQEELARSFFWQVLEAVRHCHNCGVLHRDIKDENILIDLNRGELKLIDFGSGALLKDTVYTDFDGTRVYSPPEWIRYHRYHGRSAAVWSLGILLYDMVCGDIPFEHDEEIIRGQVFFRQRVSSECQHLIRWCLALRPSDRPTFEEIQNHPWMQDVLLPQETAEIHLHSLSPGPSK

Tm shift, active:
CC(=O)c1cccc(-c2cnc3ccc(NCC4CC4)nn23)c1 6.41 Celsius [at 5 µM, protein 1 µM, buffer 10 mM HEPES]
O=c1cc(-c2ccc(O)cc2)oc2cc(O)cc(O)c12 3.4 Celsius [at 10 µM, protein 2 µM, buffer 10 mM Na Citrate, pH 6.5, NaCl 150 mM]
CCC(CO)Nc1ccc2ncc(-c3ccc(OC)nc3)n2n1 (centres undefined) 4.1 Celsius
Cc1ccc2c(c1)=C(c1[nH]c(=S)[nH]c1O)C(=O)N=2 6.4 Celsius
O=C1NCc2c1c1c3ccccc3[nH]c1c1[nH]c3ccccc3c21 7.8 Celsius [at 10 µM, protein 2 µM, buffer 10 mM Na Citrate, pH 6.5, NaCl 150 mM]
NCCNC(O)(O)c1cccc2c(Cl)cccc12 3.5 Celsius [at 10 µM, protein 2 µM, buffer 10 mM Na Citrate, pH 6.5, NaCl 150 mM]
CCC(CO)Nc1ccc2ncc(-c3ccc(C(=O)O)cc3)n2n1 (centres undefined) 5.19 Celsius
O=C1Cc2c([nH]c3ccc(Br)cc23)-c2ccccc2N1 3.9 Celsius [at 10 µM, protein 2 µM, buffer 10 mM Na Citrate, pH 6.5, NaCl 150 mM]
FC(F)(F)Oc1cccc(-c2cnc3ccc(NC4CCOCC4)nn23)c1 9.75 Celsius
O=c1c(O)c(-c2ccc(O)c(O)c2)oc2cc(O)cc(O)c12 9.8 Celsius [at 10 µM, protein 2 µM, buffer 10 mM Na Citrate, pH 6.5, NaCl 150 mM]
CC(C)[C@@H](CO)Nc1ccc2ncc(-c3cccc(C(F)(F)F)c3)n2n1 8.83 Celsius
O=Nc1c(-c2c(O)[nH]c3ccc(S(O)(O)O)cc23)[nH]c2ccccc12 4.2 Celsius [at 10 µM, protein 2 µM, buffer 10 mM Na Citrate, pH 6.5, NaCl 150 mM]
NCCNc1ncc(C(N)=O)c(Nc2cccc(C(F)(F)F)c2)n1 5.5 Celsius [at 10 µM, protein 2 µM, buffer 10 mM Na Citrate, pH 6.5, NaCl 150 mM]
CC(C)[C@@H](CO)Nc1ccc2ncc(-c3cccc(F)c3)n2n1 5.64 Celsius
Clc1cccc(-c2cnc3ccc(NCCc4ccccn4)nn23)c1 7.06 Celsius [at 5 µM, protein 1 µM, buffer 10 mM HEPES]
CNC(=O)c1cc(Oc2ccc(NC(=O)Nc3ccc(C)c(C(F)(F)F)c3)cc2)ccn1 3.1 Celsius [at 10 µM, protein 2 µM, buffer 10 mM Na Citrate, pH 6.5, NaCl 150 mM]
FC(F)(F)Oc1cccc(-c2cnc3ccc(NCC4CC4)nn23)c1 7.73 Celsius
CC(=O)n1c(O)c(C2=NC(=S)NC2=O)c2ccccc21 3.17 Celsius
CN(C)CC1CCn2c(c(C3=C(c4cn(C)c5ccccc45)C(=O)NC3=O)c3ccccc32)C1 (centres undefined) 4.9 Celsius [at 10 µM, protein 2 µM, buffer 10 mM Na Citrate, pH 6.5, NaCl 150 mM]
